# GFP derepression: epigenetic GFP locus derepression in mouse cells. 68,000 tested, 0.09% active. Potency, µM (doses to about 46.1 µM), for inactives: at the highest dose GFP derepression (activation). AID 597. mouse C127i GFP locus derepression, cytometry, 30 h; further: % of control where 0% means no effect
#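 Derepression screen: silenced CMV-GFP reporter in murine C127i cells, 30 h compound incubation at 37 C, washed cells imaged by laser-scanning cytometer to enumerate GFP-expressing objects of 20 to 120 um.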
# Tau filament bind: tau filament binding. recombinant tau filaments, thioflavin S fluorescence, 15 h; filaments grown with octadecylsulfate alongside compound. Potency, µM (highest dose often 57.1 µM), without a hit: at the top dose activity change, negative = inhibition. 71,000 tested, 2% active;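 further: potency means the concentration at half of the fitted maximal effect; on the % scale 0 is the no-effect control and ±100 the full control effect; actives lower thioflavin S fluorescence by blocking filaments or displacing dye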
# Target sequence (P10636 whole entry, looked up): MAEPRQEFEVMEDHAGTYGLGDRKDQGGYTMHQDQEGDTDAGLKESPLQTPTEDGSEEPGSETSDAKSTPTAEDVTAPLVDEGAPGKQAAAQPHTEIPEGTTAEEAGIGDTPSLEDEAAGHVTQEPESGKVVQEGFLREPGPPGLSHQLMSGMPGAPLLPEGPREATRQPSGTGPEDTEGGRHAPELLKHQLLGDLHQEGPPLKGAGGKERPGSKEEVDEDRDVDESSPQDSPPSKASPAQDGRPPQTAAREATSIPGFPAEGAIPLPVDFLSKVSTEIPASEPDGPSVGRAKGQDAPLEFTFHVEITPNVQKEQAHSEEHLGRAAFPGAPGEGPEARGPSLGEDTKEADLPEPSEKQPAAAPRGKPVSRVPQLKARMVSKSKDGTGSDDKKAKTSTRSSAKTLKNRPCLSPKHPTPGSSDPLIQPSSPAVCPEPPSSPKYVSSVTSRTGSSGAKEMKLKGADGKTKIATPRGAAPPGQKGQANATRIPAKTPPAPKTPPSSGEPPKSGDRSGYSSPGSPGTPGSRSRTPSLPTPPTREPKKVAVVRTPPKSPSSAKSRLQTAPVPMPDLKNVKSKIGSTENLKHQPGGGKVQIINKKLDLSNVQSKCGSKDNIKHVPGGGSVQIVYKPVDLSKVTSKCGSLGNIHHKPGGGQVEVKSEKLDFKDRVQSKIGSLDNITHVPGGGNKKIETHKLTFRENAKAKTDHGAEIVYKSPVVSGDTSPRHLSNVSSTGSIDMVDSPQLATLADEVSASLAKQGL
#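 Read-out: ThS fluorescence, 450 nm excitation/510 nm emission; lower signal marks blocked filament formation or displaced dye. Tau at 1 uM with 30 uM ODS, 10 uM ThS, 5 mM DTT, 100 mM NaCl, 10 mM HEPES pH 7.4; 15 h, 37 C.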
# UbGFP stabilizer: ubiquitin-GFP accumulation via proteasome inhibition. Ubiquitin-GFP reporter cells, proteasome inhibition, GFP fluorescence; response scale: untreated = 0%, 10 µM MG-132 = 100%. Potency, µM (doses to about 45.9 µM), for inactives: top-dose activation (GFP accumulation), usual class: activators. 67,000 tested, under 10 active. AID 526; active means well fitted activation curve with a large enough effect, not every such curve was filed as active; inconclusive means small, poorly fitted or top-dose-only effect, or another doubt; inactive means no such curve, though single readings can be large or run the other way; further: potency means the concentration at half of the fitted maximal effect
#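 GFP accumulation read-out: laser plate cytometry counting ubiquitin(G76V)-GFP-expressing U2OS cells after 4 hr compound exposure at 37 °C. Titrations spanned 46 uM to 2.9 nM; 0% = basal, 100% = 10 uM MG-132; concentration-response curves fitted.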
# HBB splice mod: alters splicing of the hemoglobin beta chain; HBB splicing reporter cell assay, activation; EGFP reporter with mutant IVS2-654 intron; response scale: normalised to 500 nM splice-correcting PNA; Potency, µM (doses to about 46.1 µM), for the others: at the highest dose activation, usual class: activators; 65,000 tested, 0.06% active; further: potency means the concentration at half of the fitted maximal effect; 0% is about no effect
#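 HeLa cells stably expressing EGFP interrupted by mutant beta-globin intron 2 (IVS2-654), 500/well in 2% FCS. Treated with compound for 2 days at 37C. Splicing correction scored as total well GFP intensity (488 nm excitation, 500-520 nm emission); 500 nM antisense PNA served as control.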
# ERK AVP inh: inhibitors of vasopressin-stimulated ERK signaling pathway; 72,000 tested, 0.99% active; Potency, µM (series often up to 57.5 µM), for inactives: at the top dose activity, negative = inhibition, usual class: inhibitors; HEK293-V1b, vasopressin-stimulated pERK AlphaScreen; further: potency means the concentration at half of the fitted maximal effect; on the % scale 0 is the no-effect control and ±100 the full control effect; nearly all actives have a fitted effect of over 55% in size
#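 Overnight-seeded V1b-HEK293 cells in 1% FBS got compound, then vasopressin (25 nM final, 5 min, 37C), then lysis buffer. AlphaScreen detection of phospho-ERK; activity normalized to basal and full-stimulation controls.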
# Hsp90 Hop PPI: changes Hsp90-Hop TPR2A binding signal, up or down | 71,000 tested, 0.44% active | AID 595 | AlphaScreen TPR2A-His6 binding biotin-Hsp90 C-terminal peptide | Potency, µM (series often up to 57 µM), for inactives: top-dose activity change, negative = inhibition; active means well fitted curve in either direction with a large enough effect; inconclusive means small, poorly fitted or top-dose-only effect, or another doubt; further: potency means the concentration at half of the fitted maximal effect; on the % scale 0 is the no-effect control and ±100 the full control effect
# Active calls of the source: *; ? = inconclusive; . = no result shown; ! = not active in a repeat; [ ] = dose if it differs, or a comment. Most compounds without a hit are left out; they make up all but 3% or so of the library. Unless noted, the call rests on the fitted dose curve; in most records, active means well fitted curve in the direction sought with a large enough effect; inconclusive means small, poorly fitted or top-dose-only effect, or another doubt; inactive means no such curve, though single readings can be large; an effect the other way counts as inactive or inconclusive.
SMILES,GFP derepression,Tau filament bind,UbGFP stabilizer,HBB splice mod,ERK AVP inh,Hsp90 Hop PPI
Cc1c(C(=O)O)c2cc(O)ccc2n1-c1ccccc1,1%,-13%,-5%,.,12%,-4%
COc1cc2ccc([C@H](C)NCC#N)cc2cc1OC,3%[9.22 µM],0%[11.4 µM],3%[9.17 µM],2%[9.22 µM],-13%[11.5 µM],-3%[11 µM]
CN(Cc1ccco1)c1ccnc(-c2ccoc2)n1,-3%[9.22 µM],86%,-4%,0%,0%,?
CN1/C(=C\P(=O)(N(C)C)N(C)C)C(C)(C)c2ccccc21,-1%,10µM*,-1%,-1%,0%,-5%
O=C(Nc1cccc2nsnc12)C1CC(=O)N(c2ccccc2)C1 (stereo unspecified),0%,20µM*,-1%,-1%[0.369 µM],7%,-2%
COc1cccc(-c2ccc3ncnc(NCc4cnc(C)cn4)c3c2)c1,5%[9.22 µM],20%,-5%,0%,-8%,-8%
CCN(CC)CCC[C@H](C)Nc1c2ccc(Cl)cc2nc2ccc(OC)cc12,13µM*!,.,3%[20.5 µM],13µM*,33%[25.7 µM],2%[26 µM]
COCCNc1ncnc2ccc(-c3ccc(N(C)C)cc3)cc12,2%[9.22 µM],16µM*,-2%,-2%,?,-10%
S=C([S-])NCCNC(=S)[S-].[Zn+2],.,15%,.,3%,29%,16µM*
Cc1n[nH]c(C)c1N1C(=O)c2cccc3cc(Br)cc(c23)C1=O,-2%,16µM*,-13%,-4%,?,-4%
COc1cc(OC)c(C2N(c3ccc(Cl)cc3)C(=O)C3CCCN32)cc1OC (stereo unspecified),3%,20µM*,-3%,0%,?,-5%
Cc1ccc([C@@]2(C)CC/C(=N/N=C3\CC[C@](C)(c4ccc(C)c(C)c4)c4cc(C)c(C)cc43)c3cc(C)c(C)cc32)cc1C,0%[9.22 µM],7%[11.4 µM],5%[9.17 µM],-1%[9.22 µM],4%[11.5 µM],-1%[11 µM]
Cc1ccc(-c2nc(-c3ccccc3)no2)c(Cl)c1,-4%,18%,3%,-1%,40%,25µM*
O=C1c2ccccc2C(=O)c2c1ccc(C(=O)O)c2-c1ccc2ccccc2c1,0%[9.22 µM],3.2µM*,-5%[9.17 µM],-1%[9.22 µM],-8%[11.5 µM],-18%[11 µM]
CN1CCc2c(sc3c2C(=O)NC(c2ccc(-c4cccc(Cl)c4)o2)N3)C1 (stereo unspecified),.,1.3µM*,-9%,?,1%,?
CCCCC#CC1C=CC(OC(C)=O)C(COC(C)=O)O1 (stereo unspecified),.,.,.,-1%[9.22 µM],-7%[11.5 µM],.
COCCN(CCOC)c1nc(C)nc2c1nc(-c1ccccc1)n2CCN(C)C,.,6%,6%,-1%,-16%,-5%
Cc1cc(C(=O)CSCCCn2c(=O)[nH]c3ccccc32)c(C)n1C,-3%,2%,1%,0%[57.5 µM],-30%,-7%
Cc1cc(N)c2cc(OCCOc3ccc4nc(C)cc(N)c4c3)ccc2n1,.,.,.,.,-8%[11.5 µM],.
O=C(O)/C(=C\c1ccncc1)c1cccc2ccccc12,-6%[9.22 µM],-12%[11.4 µM],-4%[9.17 µM],4%[9.22 µM],-4%[11.5 µM],1%[11 µM]
NC[C@@H]1O[C@H](c2ccccc2)Cc2c1ccc(O)c2O,1%,-9%,0%,.,-14%,-4%
N=C(N)S/C=C\C(=O)O,-1%,-21%,12%,.,18%,-2%
Cc1c(C)n(C)c2ccc(C(=O)NCc3cccs3)cc12,.,23%,9%,-2%,13µM*,-6%[2.3 µM]
O=C1C=CC2=C3c4cc(O)c(O)cc4C[C@@]3(O)COC2=C1O,-2%[9.22 µM],?,-4%,.,.,?
NN(CC(=O)O)CC(=O)O,2%[9.22 µM],2%[11.4 µM],-5%[9.17 µM],3%[9.22 µM],7%[11.5 µM],0%[11 µM]
SMILES,GFP derepression,Tau filament bind,UbGFP stabilizer,HBB splice mod,ERK AVP inh,Hsp90 Hop PPI
COC(=O)c1[nH]c2ccccc2c1NC(=O)CN1CCN(c2cccc(OC)c2)C(C)C1 (stereo unspecified),-2%,-26%,-7%,2%[1.84 µM],32µM*,-28%
O=C(NCCN1CCOCC1)c1cc2ccccc2o1,-1%,-4%,4%,.,28%,2%
CCCn1c(NC(=O)C2CCN(S(=O)(=O)c3cccs3)CC2)nc2ccccc21,5%,22%,0%,-3%,13µM*,-12%
OC[C@@H]1O[C@@H](n2cnc3cncnc32)[C@@H](O)[C@H]1O,-1%,11%,5%,1%,8%,0%
Cn1c(=O)c(C(=O)c2ccccc2)nc2ccccc21,0%,-14%,.,3%[0.369 µM],-23%,-4%
COc1cc(O)c2c(=O)cc(-c3ccccc3)oc2c1,-2%[9.22 µM],32µM*,0%,.,-26%,-2%
C=CCn1c(SCC(=O)N2CCOCC2)nc2scc(-c3ccco3)c2c1=O,?,80%,12%,0%,32µM*,-8%
COc1ccc(OC)c2c(=S)c3ccccc3[nH]c12,-1%,13µM*,1%,.,?,-16%
O=C(O)CCNc1ccccc1C(=O)O,4%[9.22 µM],11%[11.4 µM],-5%[9.17 µM],2%[9.22 µM],-8%[11.5 µM],-2%[11 µM]
Cc1ccn2c(-c3csc(NCc4ccco4)n3)c(C)nc2c1,-2%,0%[11.4 µM],0%[9.17 µM],-3%[0.0738 µM],-20%,-9%[11 µM]
NS(=O)(=O)c1ccc(N=Nc2ccc(O)c(C(=O)O)c2)cc1,-3%[9.22 µM],0%[11.4 µM],-2%[9.17 µM],1%[9.22 µM],10%[11.5 µM],-8%[11 µM]
CS(=O)(=O)N1CCC2(CC1)CN(C(=O)Nc1cccc(F)c1)C2,0%[9.22 µM],13µM*,-1%,10%,-22%,?
Nc1cc2c(nc3c4ccccc4c(N)cc3[n+]2-c2cccc3ccccc23)c2ccccc12 (tested in a mixture with another compound),0%[9.22 µM],0.63µM*,6%[9.17 µM],5%[9.22 µM],?,2.5µM*
CCC(=O)c1ccc2c(c1)N(CCCN(C)C)c1ccccc1S2,1%,?,0%,-1%,4%,-2%
Cc1ccc2[nH]c3c(c2c1)CCC3=O,3%,-4%,-6%,-1%,6%,0%
C#CCN1C(C)=C(C(=O)OC)[C@@H](c2cccc([N+](=O)[O-])c2)C(C(=O)OCC)=C1C,-2%,-30%,0%,0%,-5%,-9%
COc1ccc(Nc2ccc3c(c2)=NC2(CCCCC2)[N+]=3[O-])cc1,-2%,16µM*,-15%,-1%[9.22 µM],16µM*,?
Nc1cccc2cc(S(=O)(=O)Nc3ccc(C(=O)O)cc3)ccc12,-3%[9.22 µM],14%[11.4 µM],4%[9.17 µM],0%[9.22 µM],-19%[11.5 µM],-11%[11 µM]
C#CCOC(=O)[C@H](N)CC(N)=O,2%[9.22 µM],2%[11.4 µM],3%[9.17 µM],2%[9.22 µM],13%[11.5 µM],-1%[11 µM]
COCCn1c(-c2ccco2)nc2nc3ccccc3nc21,2%,-15%,0%,3%[57.5 µM],-26%,-2%
Cc1cc(Cl)ccc1Nc1sc(C(=O)c2cc3cc(Cl)ccc3o2)c(N)c1C#N,5%[9.22 µM],3.2µM*,-1%[9.17 µM],3%[9.22 µM],-9%[11.5 µM],-7%[11 µM]
